The list is not random: actives were taken first. Their share in the collection is about 21%.
NS1 inh = qHTS Assay for Inhibitors of Influenza NS1 Protein Function; Potency, µM (highest dose often 46.1 µM), for inactives: at the top dose activity, positive = more growth; AID 2326, 2010; hit rate 0.4% among 270,000; calls by dose curve; note: potency is the fitted concentration of half-maximal effect; actives are rising curves; nearly all actives have a fitted effect of over 50% in size
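S. cerevisiae expressing influenza A NS1, grown in glucose, washed, then diluted 1:100 into pH 6.0 -URA galactose medium with 23 nl compound. Growth recovery read as OD600; NS1-free strain serves as control.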
CHX counter = Cycloheximide Counterscreen for Small Molecule Inhibitors of Shiga Toxin. cell reporter, cycloheximide protein synthesis inhibition counterscreen. max response, %. hit rate 12% among 300,000; in the data active = max response mostly above about 13%, no sharp cut-off; inactive = mostly below about 14%; note: read at 38.3 µM for the half of the compounds with a filed dose; 0% is about no effect
Pf growth 48h = Primary qHTS for delayed death inhibitors of the malarial parasite plastid, 48 hour incubation; P. falciparum luciferase growth in erythrocytes, 48 h; Potency, µM (doses to about 28.7 µM), without a hit: top-dose activity change, negative = inhibition, most hits filed as inhibitors; hit rate 5.9% among 310,000; AID 504832, 2011; note: potency is the fitted concentration of half-maximal effect; % is set by controls: 0 for no effect and ±100 for the full control effect
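Firefly luciferase activity from engineered P. falciparum reports growth; inhibitors lower the luminescent signal. Cultures contained 2% hematocrit erythrocytes at 0.1% final parasitemia.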
SARS PLP yeast = qHTS of Yeast-based Assay for SARS-CoV PLP; Potency, µM (top dose mostly 32.9 µM), for inactives: at the top dose activity, positive = growth rescue, hits mostly activators; hit rate 0.19% among 330,000; S. cerevisiae expressing SARS-CoV PLpro, growth rescue; calls by dose curve; note: potency is the fitted concentration of half-maximal effect; 0% is about no effect; nearly all actives have a fitted effect of over 55% in size
Pf growth 96h = Primary qHTS for delayed death inhibitors of the malarial parasite plastid, 96 hour incubation. P. falciparum luciferase reporter growth, 96 h. Potency, µM (series often up to 28.7 µM), inactives show at the top dose activity change, negative = inhibition, hits mostly inhibitors. hit rate 6.9% among 320,000; note: potency is the fitted concentration of half-maximal effect; % is set by controls: 0 for no effect and ±100 for the full control effect
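96 h incubation, 37 C, 5% CO2, of luciferase-reporter P. falciparum-infected RBCs (2% hematocrit, 0.05% parasitemia final) with test compounds; endpoint luminescence.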
Shiga inhibitor = A qHTS for Small Molecule Inhibitors of Shiga Toxin. AID 2315, 2010. hit rate 9.2% among 290,000. inhibition, % at 38.7 µM. Vero cells, Shiga toxin protein synthesis inhibition reporter; in the data active = inhibition mostly above about 28%, no sharp cut-off; inactive = mostly below about 43%; note: 0% is about no effect
Active calls of the source: *; i = inactive; u = inconclusive; x = no result given; [ ] = another dose, or the depositor's remark. Unless noted, calls come from the whole dose curve; as a rule, active = well fitted inhibition curve with a large enough effect; inconclusive = small, poorly fitted or top-dose-only effect, or another doubt; inactive = no such curve, though single readings can be large or run the other way.

SMILES	NS1 inh	CHX counter	Pf growth 48h	SARS PLP yeast	Pf growth 96h	Shiga inhibitor
Cc1cc2c(o1)CC(C)(C)CC2=O	x	1	316%	2%	0%	21
O=C(C1CCN(S(=O)(=O)c2cccnc2)CC1)N1CCN(C2CCCC2)CC1	-1%	4	0%	8%	10µM*	12
O=C(O)C1CCC(c2ccc(-c3ccccc3)cc2)CC1 (stereo not given)	-73%	73*	59%	-7%	-7%	116*
CCN(CC(=O)NCc1cccs1)S(=O)(=O)c1ccc(F)c(F)c1F	x	x	-6%	x	u	x
Cc1ccc(CN2C3CCCC2CC(NC(=S)NCc2ccccc2)C3)cc1 (stereo not given)	-3%	1	12µM*	2%	0%	-2
CC(C)N(C(=O)[C@H]1CC(CC(=O)NCCc2ccccn2)C(=O)N2CCc3c([nH]c4ccccc34)[C@]12C)C(C)C (stereo not given in full)	x	x	x	0%	x	x
CC(=O)Nc1ccc(S(=O)(=O)N2CCSc3ccccc32)cc1	x	x	x	5%	x	x
Cc1ccc(NC(=O)c2ccc(=O)[nH]n2)cc1S(=O)(=O)Nc1ccc(SC(F)F)cc1	x	x	x	3%	x	x
CC(=O)O[C@@]12CO[C@@H]1C[C@H](OC1OCC(O)C(O)C1O)[C@@]1(C)C(=O)[C@H](O)C3=C(C)[C@@H](OC(=O)[C@H](O)[C@@H](NC(=O)c4ccccc4)c4ccccc4)C[C@@](O)([C@@H](OC(=O)c4ccccc4)C12)C3(C)C (stereo not given in full)	-64%	-2	u	-8%	0.037µM*	1
Cc1ccc(S(=O)(=O)N/N=C\c2ccc3c(c2)OCO3)c(C)c1	-31%	7	27%	-8%	-17%	-2
Cc1c(Cl)cccc1NC(=O)Cn1cnc(S(=O)(=O)N2CCCC2)c1	2%	-1	0%	5%	7.4µM*	22
Cc1ccc(OCC(=O)N2CCc3ccccc3C2)c(Br)c1	-1%	42*	21%	-5%	50%	60*
COC(=O)c1sc2nc3c(cc2c1N)CCCC3	-9%	39*	172%	-4%	-3%	99*
O=c1[nH]c(-c2cccnc2)nc2sc(-c3ccccc3)cc12	3%	11	99%	2%	57%	13
CN1CCc2nc(NC(=O)COc3ccc4ccccc4c3)sc2C1	x	6	u	-8%	-104%	24
CC(C)(C)NC(=O)COC(=O)/C=C/c1ccccc1[N+](=O)[O-]	1%	24*	x	-4%	4%	38*
Cc1ccccc1/C=C1\OC(=O)c2ccccc21	-50%	20*	15%	4%	30%	40*
CN(c1ccccc1)S(=O)(=O)c1cccc(NC(=O)COc2cccc([N+](=O)[O-])c2)c1	x	x	13µM*	4%	-19%	x
CCOC(=O)Cc1nnc(NC(=O)Nc2ccccc2)s1	6%	16	6%	-2%	-10%	31
O=C(Nc1ccc(SC(F)F)cc1)c1ccc(F)cc1	1%	37*	191%	-1%	102%	145*
Cc1cc(SCc2ccc(Cl)cc2)nc(=O)[nH]1	7%	16*	20%	21%	u	8
CCC(C)Nc1nnnc2c1sc1nc3c(cc12)COC(C)(C)C3 (stereo not given)	x	9	u	0%	-13%	19
COc1ccccc1C(=O)NCCC(=O)N(C)Cc1cccs1	x	x	-5%	2%	5%	x
Cc1cc(C(=O)NN=C2CCCC2)c2ccccc2n1	x	x	-2%	-2%	-1%	x
Cc1ccc(NC(=O)Cc2ccsc2)cc1S(=O)(=O)N1CCOCC1	x	x	x	-5%	x	x
SMILES	NS1 inh	CHX counter	Pf growth 48h	SARS PLP yeast	Pf growth 96h	Shiga inhibitor
Cc1nn(-c2ccccc2)c(C)c1-c1ccccc1O	-12%	11	-5%	-8%	15%	39
COc1cc(CC(=O)OCC(=O)N2CCCCC2C)cc(OC)c1OC (stereo not given)	-4%	-2	6%	-1%	20%	-3
CC1CN(Cc2nnc(-c3ccccc3)o2)CC(C)O1 (stereo not given)	x	-1	34%	-4%	u	-2
N/C(COc1ccc(Cl)cc1)=N\NS(=O)(=O)c1ccccc1	8%	-2	-1%	-1%	36%	-6
CC1=C(C(=O)OCc2ccccc2)C(c2ccc(C)o2)C2=C(CCCC2=O)N1 (stereo not given)	-18%	-2	12µM*	-1%	85%	-6
O=Cc1ccccc1OCc1ccc2c(c1)OCO2	-15%	46*	21%	-14%	u	100*
Cc1ccc(C2c3[nH]c4ccccc4c3C[C@H]3C(=O)N(c4ccccc4C(=O)N4CCC[C@H]4C(=O)O)C(=O)N23)cc1 (stereo not given in full)	15%	-2	u	6%	10µM*	3
COCCN(CC(=O)Nc1ccccc1)S(=O)(=O)c1ccc(S(=O)(=O)N2CCCC2)cc1	-19%	-2	u	-1%	49%	2
O=C(OCC(=O)N1CCCC1)c1cccs1	-5%	42*	26%	-3%	5%	72*
COc1ccc2oc(=O)c(/C(C)=N/Nc3nc(-c4cc(C)ccc4C)cs3)cc2c1	14%	2	13%	2%	u	-2
O=C(NC1=NCCS1)c1cccc(OC(F)F)c1	x	36*	416%	-1%	i	76*
CC(C)(C)C1CCc2c(sc(NC(=O)c3ccco3)c2C(N)=O)C1 (stereo not given)	u	15*	77%	6%	u	24
COc1ccc(NC(=O)c2cc(OCCCN(C)C)nn2Cc2ccccc2)cc1	x	8	x	x	x	0
COc1ccc(NC2=Nc3ccccc3CC2)cc1	1%	23*	189%	10%	u	86
CCOC(=O)N1CCC(NC(=O)c2ccc3c(c2)N=C(CC)c2ccccc2S3)CC1	12%	7	u	-11%	u	7
N#Cc1nc(-c2cccc3ccccc23)oc1NCCN1CCOCC1	-50%	15*	-13%	11%	23%	33
CCN(CC)C(=O)[C@H]1C[C@H](CC(=O)NCc2ccc(OC)c(OC)c2)C(=O)N2CCc3c([nH]c4ccc(Cl)cc34)[C@]12C	x	x	x	2%	x	x
CCc1sc(C(=O)NCc2ccco2)cc1Br	-105%	19*	1%	-12%	10µM*	x
COc1ccccc1NC(=O)c1ccc(C(=O)c2ccccc2)o1	x	10	u	-1%	-26%	27

Screens: PubChem BioAssay, National Center for Advancing Translational Sciences (NCATS)
